The record followed here is PubChem BioAssay (NCATS).

Active and inactive are the calls of the source. How the calls were made is not given here.
Potency means the concentration at half of the fitted maximal effect.

This test relates to HIV-1 nucleocapsid protein NCp7 (binding to TG oligonucleotide). The experiment in a line: HIV Nucleocapsid (AID 346).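 Further: potency is for inhibitors that block NC binding and lower polarization.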 The note with it: HIV-1 NC / fluorescein-TGTGTGTG probe, fluorescence polarization. The essentials:
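Inhibition of nucleocapsid binding to single-stranded 5'-TGTGTGTG probe (10 nM) was measured by fluorescence polarization after 1 hr at room temperature with 100 nM protein under high-salt, zinc-containing, reducing conditions.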
As to `Clc1ccccc1-c1nc(NC2CCNCC2)c2ccccc2n1`, the Potency was > 20 µM (inactive).

Take `O=C(c1csnn1)N1CCC[C@@]2(CCN(Cc3ccccc3)C2)C1`: the Potency is > 20 µM (inactive).

In the case of `CCNc1ncc2ncc(=O)n(C)c2n1`, the Potency was > 20 µM (inactive).

Consider `O=C(c1cnccn1)N1CCC2(CC1)CCN(c1ccccc1)CC2`, for which the Potency is > 20 µM (inactive).

Turning to `COc1cccc(-c2ccc3ncnc(N4CCN(C)CC4)c3c2)c1`, the Potency was > 20 µM (inactive).

`COc1ccc2[nH]cc(CCNc3ccnc(-c4cccc(NS(C)(=O)=O)c4)n3)c2c1`: the Potency was > 20 µM (inactive).

For `COCCn1c(=O)c(-c2ccc(F)c(F)c2)nc2cncnc21`, the Potency is > 20 µM (inactive).

Consider `O=c1c(-c2cc(F)cc(F)c2)nc2cnc(N3CCOCC3)nc2n1-c1ccccc1`, for which the Potency is > 4 µM (inactive).

Consider `Cc1noc(C)c1C(=O)N1CCC2(CC1)CN(Cc1cc(C(F)(F)F)cc(C(F)(F)F)c1)C2`, for which the Potency was > 20 µM (inactive).

Consider `COc1ccc(CNc2ncncc2-c2c(C)noc2C)c(OC)c1`, for which the Potency was > 20 µM (inactive).

On to `Cn1cccc1C(=O)N1CCC2(CCCN(c3ccc(-c4ccccc4)cc3)C2)CC1`, for which the Potency was > 20 µM (inactive).

Turning to `COc1ccccc1CN1CCC2(CC1)CCN(S(C)(=O)=O)CC2`, the Potency is > 20 µM (inactive).

For `O=C(c1csnn1)N1CCC2(CC1)CN(C(c1ccccc1)c1ccccc1)C2`, the Potency was > 20 µM (inactive).

In the case of `COc1ccccc1-c1cncnc1NCCN1CCOCC1`, the Potency is > 20 µM (inactive).

Take `COc1ccccc1CNc1nc(-c2cccc(C#N)c2)nc2ccccc12`: the Potency was > 20 µM (inactive).

On to `Cn1cccc1C(=O)N1CCC2(CCCN(C(c3ccccc3)c3ccccc3)C2)CC1`, for which the Potency was > 20 µM (inactive).

On to `Cc1nc2cnc(Nc3ccccc3)nc2n(CCc2ccccc2)c1=O`, for which the Potency is > 20 µM (inactive).

For `COc1cccc(Cn2c(=O)c(C)nc3cnc(Nc4ccccc4)nc32)c1`, the Potency was > 4 µM (inactive).

Turning to `O=c1cnc2cnc(OCc3ccccc3)nc2n1CCc1ccccc1`, the Potency is > 20 µM (inactive).

As to `Cn1cccc1C(=O)N1CCC2(CCCN(Cc3ccc(C#N)cc3)C2)CC1`, the Potency is > 20 µM (inactive).

As to `CN(C)Cc1ccccc1-c1cc(NCc2ccccc2)ncn1`, the Potency is > 20 µM (inactive).

For the compound `O=c1c(-c2ccccc2)nc2cnc(N3CCNCC3)nc2n1-c1ccccc1`, the Potency was > 20 µM (inactive).

Turning to `COc1cccc(-c2nc(N3CCN(C)CC3)c3ccccc3n2)c1`, the Potency is > 20 µM (inactive).

For `COc1ccc(Oc2ncc3nc(-c4cccc(C#N)c4)c(=O)n(C)c3n2)cc1`, the Potency was > 20 µM (inactive).

In the case of `CN(C)c1ncc2nc(-c3cc(F)cc(F)c3)c(=O)n(-c3ccccc3)c2n1`, the Potency was > 4 µM (inactive).

Regarding `COc1ccc(C(=O)N2CCC3(CCCN(CC(C)C)C3)CC2)cc1`, the Potency is > 20 µM (inactive).

`COc1ccccc1-c1cncnc1Nc1ccc(F)cc1`: the Potency is > 20 µM (inactive).

As to `COC(=O)N1CCC2(CCCN(C(=O)Nc3ccc(OC)cc3)C2)CC1`, the Potency is > 20 µM (inactive).

On to `O=c1c(-c2cc(F)cc(F)c2)nc2cnc(N3CCNCC3)nc2n1-c1ccccc1`, for which the Potency was > 20 µM (inactive).

Take `COC(=O)N1CCC2(CCCN(C(=O)Nc3cccc(C#N)c3)C2)CC1`: the Potency was > 20 µM (inactive).

With `CN(C)C(=O)c1ccc(-c2ccc3ncnc(NCc4ccccc4)c3c2)cc1`, the Potency was > 20 µM (inactive).

`COc1ccc(-n2c(=O)c(CCc3ccccc3)nc3cnc(N4CCN(C)CC4)nc32)cc1`: the Potency was > 20 µM (inactive).

In the case of `N#Cc1cccc(-c2cc(-n3ccnc3)ncn2)c1`, the Potency was > 20 µM (inactive).

Consider `COc1cccc(Nc2ncc3ncc(=O)n(CCc4ccccc4)c3n2)c1`, for which the Potency was > 4 µM (inactive).

For `CN1CCN(c2ncc3nc(-c4cccs4)c(=O)n(-c4ccccc4)c3n2)CC1`, the Potency was 16.7 µM (inactive).

For the compound `COc1ccc(C(=O)N2CCC3(CCCN(Cc4ccccc4OC)C3)CC2)cc1`, the Potency is > 20 µM (inactive).

In the case of `O=c1c(-c2cccc(F)c2)nc2cncnc2n1Cc1ccc(F)cc1`, the Potency is > 20 µM (inactive).

`COc1cccc(Cn2c(=O)c(CCc3ccccc3)nc3cnc(N4CCOCC4)nc32)c1`: the Potency was > 20 µM (inactive).

For `Cn1c(=O)c(-c2ccccc2)nc2cncnc21`, the Potency was > 20 µM (inactive).
